DT40 TDP1 no CPT – qHTS for Inhibitors of human tyrosyl-DNA phosphodiesterase 1 (TDP1): qHTS in cells in absence of CPT; Potency, µM (titrated, usually from 46.2 µM), for the others: top-dose activity change, negative = growth inhibition, most hits filed as inhibitors; hit rate 15% among 420,000; DT40 Tdp1-/- hTDP1 cells, no CPT, ATP luminescence, 48 h; note: potency is the fitted concentration of half-maximal effect; nearly all actives have a fitted effect of over 55% in size
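No-CPT arm: Tdp1-/-;hTDP1 DT40 cells (400/well) plus compounds, incubated ≥48 hr at 37 °C. Readout CellTiter-Glo luminescence.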
HT1080 IDH1KD tx – toxicity to HT-1080 IDH1 knockdown cells (counter line) | HT-1080 IDH1 knockdown viability, ATP luminescence, 48 h | Potency, µM (titrated, usually from 46.1 µM), for the others: at the top dose activity, negative = toxicity, most hits filed as cytotoxic | hit rate 2% among 360,000 | AID 686971;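 note: potency is the fitted concentration of half-maximal effect; 0% = DMSO wells and -100% = cell-free medium wells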
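% activity derives from luminescence (CellTiter-Glo), normalised to DMSO and no-cell wells. HT-1080-IDH1KD cells, 750/well, had 48 h compound exposure at 37 °C.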
ELG1 repair inh – inhibitors of ELG1-dependent DNA repair in HEK293T cells; HEK293T ELG1-luciferase reporter, luminescence, 16 h; DNA damage induced by 5-fluorouridine; Potency, µM (titrated, usually from 46.1 µM), without a hit: top-dose activity change, negative = inhibition, most hits filed as inhibitors; hit rate 2.3% among 330,000; note: potency is the fitted concentration of half-maximal effect; nearly all actives have a fitted effect of over 55% in size
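Luminescence from the luciferase reporter, measured 30 min after ONE-Glo reagent at room temperature, was the read-out. Beforehand, 2,000 cells per well were exposed for 16 hr at 37 °C to 5-fluorouridine together with compound or vehicle.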
HT1080-NT tox – kills 2HG-producing HT-1080-NT fibrosarcoma cells | HT-1080-NT fibrosarcoma viability, CellTiter-Glo ATP luminescence, 48 h | Potency, µM (doses to about 46.1 µM), inactives show top-dose activity, negative = less viability, actives largely listed as cytotoxic | hit rate 1.6% among 360,000;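 note: NT is the 2HG producing partner of a matched IDH1 knockdown line; potency is the fitted concentration of half-maximal effect; 0% = DMSO-treated cells and -100% = media-only wells without cells; nearly all actives have a fitted effect of over 55% in size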
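750 cells/well, RPMI + 5% FBS; 2 h settle, compound pin-transfer, 48 h at 37 degrees C. CellTiter-Glo 10 min RT, luminescence. Normalized to DMSO and media-only wells.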
DT40 TDP1 CPT – growth inhibition of DT40 Tdp1-/-;hTDP1 cells with camptothecin (screen for TDP1 inhibitors); chicken DT40 Tdp1-/-;hTDP1 cells + 20 nM CPT, ATP luminescence, 48 h; Potency, µM (top dose mostly 46.2 µM), inactives show top-dose activity change, negative = growth inhibition, most hits filed as inhibitors; hit rate 12% among 420,000; AID 686979; note: potency is the fitted concentration of half-maximal effect; nearly all actives have a fitted effect of over 55% in size
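Chicken DT40 Tdp1-/- cells complemented with human TDP1, 400 cells/well, exposed to compounds plus 20 nM camptothecin for at least 48 h at 37 C; viability read as ATP content by CellTiter-Glo luminescence.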
IL-1B inflam inh – blocks inflammasome-driven IL-1 beta release | THP-1 LPS/ATP IL-1B secretion, AlphaLISA, 16 h; stronger effect = lower value | hit rate 4.7% among 360,000 | activity change, % at 57.5 µM; in the data active = activity change below about -50%; inconclusive = mostly about -30% to -49%
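Secreted IL-1B measured by AlphaLISA bead assay after 16 h compound exposure of THP-1 cells; compounds (final up to 57.5 uM) added 1 h before LPS (250 ng/mL) and ATP (1.25 mM) stimulation; lower signal means less secretion.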
Starred values were filed as active, the others as inactive; ? = inconclusive; / = not tested or not shown. Rows were chosen to be rich in hits. Some 19% of all compounds tested hit in one or more screens of this group. Unless noted, calls come from the whole dose curve; as a rule, active = well fitted curve in the direction sought with a large enough effect; inconclusive = small, poorly fitted or top-dose-only effect, or another doubt; inactive = no such curve, though single readings can be large; an effect the other way counts as inactive or inconclusive. Unless noted, % is set by controls: 0 for no effect and ±100 for the full control effect.

SMILES	DT40 TDP1 no CPT	HT1080 IDH1KD tx	ELG1 repair inh	HT1080-NT tox	DT40 TDP1 CPT	IL-1B inflam inh
CCCSc1ncc(Cl)c(C(=O)Nc2sc3c(c2C(=O)NCCCOC)CCCC3)n1	11µM*	/	/	/	13µM*	/
Cc1cc(C)c(C(O)c2ncc(-c3ccccc3F)[nH]2)c(C)c1 (stereo unspecified)	?	?	/	?	15µM*	-20
Cc1ccc(CCNc2nc3ccccc3c3nc(-c4cccnc4)nn23)cc1	?	/	/	/	-23%	/
O=C(N[C@@H](Cc1ccccc1)C(=O)N1CCN(S(=O)(=O)c2ccccc2F)CC1)c1ccco1	?	12%	-14%	10%	?	6
NC(Cc1ccc(C(F)(F)F)cc1)c1csc(Nc2ccccn2)n1 (stereo unspecified)	?	?	/	21µM*	?	-77*
Cc1ccc(/C=N/NC(=O)CSc2nnc(-c3ccc(Cl)cc3)n2-c2ccc(Cl)cc2)o1	?	?	?	18µM*	23µM*	-3
Cc1ccccc1CN1CCc2nc(N3CCN(c4ncccn4)CC3)ncc2C1	21µM*	/	/	/	?	/
CCS(=O)(=O)c1nc(S(=O)(=O)c2ccc(Cl)cc2)c(N2CCC3(CC2)OCCO3)s1	-21%	1%	0%	?	-24%	-20
COc1ccc(NC(=O)CCn2c(=O)c3cccn3c3cccnc32)c(OC)c1	15µM*	/	/	/	?	/
O=C(NCc1ccccc1Cl)[C@H]1CCCN1C(=O)[C@H]1CCCN1C(=O)c1ccccc1	-14%	10%	/	19%	-20%	3
CCOCCCNC(=O)C1CCC(CNS(=O)(=O)c2ccc(NC(C)=O)cc2)CC1 (stereo unspecified)	-11%	/	/	/	-5%	/
O=C(NC1CC1)c1cccc(NC(=O)C2CCN(S(=O)(=O)c3ccccc3C(F)(F)F)CC2)c1	26µM*	1%	/	-5%	?	-8
O=[N+]([O-])c1cccc(S(=O)(=O)c2cccc([N+](=O)[O-])c2)c1	4%	5%	4%	9%	6%	45
Nc1cccc(CCc2nc3cc4ccccc4cc3[nH]2)c1	4.1µM*	10µM*	?	?	3.3µM*	?
CCc1nc2ccc(C(=O)NCCc3ccccn3)cn2c1N(C)Cc1ccc(N(C)C)cc1	?	4%	/	19%	?	?
Cc1ccccc1C(=O)Nc1ccccc1C(=O)OCc1cc(=O)n2ccsc2n1	-12%	/	/	/	-1%	/
CCCn1c(Sc2nnnn2-c2ccccc2)n[nH]c1=O	-5%	4%	0%	16%	1%	-2
COc1cc(C(=O)NCCN2CCN(C(=O)c3cc(OC)c(OC)c(OC)c3)CC2)cc(OC)c1OC	16%	0%	10%	-7%	-11%	0
COc1ccc(OC)c(NC(=O)N2CC(C)Oc3ccc(C)cc32)c1 (stereo unspecified)	21µM*	/	/	/	?	/
CCOc1ccccc1-c1nc(-c2cc3ccc(C)cc3[nH]c2=O)no1	?	-2%	?	1%	26µM*	-22
Cc1ccc(C(=O)N/C(=C\c2ccc(-c3cccc([N+](=O)[O-])c3)o2)C(=O)NCCCN2CCOCC2)cc1	?	?	-12%	18µM*	?	-12

Source: PubChem BioAssay (National Center for Advancing Translational Sciences (NCATS))
